High-throughput results from PubChem BioAssay.
An excerpt weighted towards active compounds, which were near 5.7% of everything screened.
PI4K2A block: inhibitors of human PI4K2A. Q9BTU6. purified PI4K2A, ADP-Glo luminescence, 1 h; active compounds read low. activity change, negative = inhibition, % at 76.9 µM. hit rate 0.13% among 420,000; in the data active = activity change below about -50%; inconclusive = mostly about -30% to -49%;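 note: -100% = wells without enzyme as full effect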
Target sequence (Q9BTU6 whole entry, looked up): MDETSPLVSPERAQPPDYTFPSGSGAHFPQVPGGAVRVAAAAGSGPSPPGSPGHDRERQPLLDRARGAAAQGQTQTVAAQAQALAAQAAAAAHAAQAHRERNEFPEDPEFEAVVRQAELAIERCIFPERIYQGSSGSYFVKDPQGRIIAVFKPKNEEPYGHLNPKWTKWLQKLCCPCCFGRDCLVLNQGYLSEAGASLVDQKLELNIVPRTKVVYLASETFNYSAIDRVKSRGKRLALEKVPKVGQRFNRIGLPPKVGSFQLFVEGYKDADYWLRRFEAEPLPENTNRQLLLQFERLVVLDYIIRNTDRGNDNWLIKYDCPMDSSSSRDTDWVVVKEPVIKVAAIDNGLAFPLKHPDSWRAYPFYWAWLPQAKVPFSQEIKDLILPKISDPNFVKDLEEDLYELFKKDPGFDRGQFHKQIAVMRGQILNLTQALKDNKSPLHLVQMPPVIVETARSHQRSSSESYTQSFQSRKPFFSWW
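In this quantitative HTS, ADP production by PI4K2A was quantified luminescently after 1 h at ambient temperature; 100 microM adenosine served as plate-quality control.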
Giardia kill: Giardia lamblia killing. AID 540267. hit rate 0.15% among 340,000. Giardia lamblia trophozoite viability. activity change, % at 7.66 µM, hits read low; in the data active = activity change below about -80%; inconclusive = between about -30% and that limit;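 note: parasites exposed to compound for two days anaerobically before the ATP read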
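Giardia trophozoites, 100 cells per well, were exposed to compounds for 48 hrs at 37 deg C under anaerobic conditions; viability was then read as ATP content by bioluminescence after 15-30 min at room temperature.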
KB-3-1 tox: kills parental KB-3-1 adenocarcinoma cells; Potency, µM (series often up to 46.1 µM), most hits filed as cytotoxic; hit rate 1.4% among 400,000; KB-3-1 viability, CellTiter-Glo ATP luminescence, 72 h; note: potency is the fitted concentration of half-maximal effect; nearly all actives have a fitted effect of over 60% in size
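Luminescent ATP read-out (CellTiter-Glo) measures survival of drug-naive KB-3-1 cells after 72 h compound exposure at 37 °C. Titration series was screened from lowest to highest concentration, with DMSO vehicle plates as background controls.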
Nrf2 block: inhibitors of Nrf2 signaling; AID 504444; Potency, µM (titrated, usually from 46 µM), without a hit: top-dose activity change, negative = inhibition, actives largely listed as inhibitors; A549 ARE-Fluc reporter, luciferase luminescence, 18-24 h; hit rate 2.1% among 360,000; note: potency is the fitted concentration of half-maximal effect; nearly all actives have a fitted effect of over 60% in size
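In this cell-based qHTS, ARE-driven firefly luciferase in A549 cells reports Nrf2 activity; the luminescent signal after BugLite lysis is the measured value, with a prior CellTiter-Fluor read for cell health.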
KB-V1 MDR tox: KB-V1 MDR subline cytotoxicity. KB-V1 MDR cells viability, CellTiter-Glo, 72 h. hit rate 3.4% among 400,000. Potency, µM (highest dose often 46.1 µM), hits mostly cytotoxic. AID 1347076; note: potency is the fitted concentration of half-maximal effect; nearly all actives have a fitted effect of over 60% in size
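In this primary screen, KB-V1 cells overexpressing P-gp are incubated with library compounds (lowest to highest concentration) for 72 h at 37 degrees C before a luminescent ATP viability read.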
A549 tox: A549 cytotoxicity, counter-screen for Nrf2 inhibitors; A549 ARE-Fluc cells, CellTiter-Fluor viability, 18-24 h; Potency, µM (doses to about 46 µM), for inactives: at the top dose activity change, negative = cytotoxicity, usual class: inhibitors; hit rate 0.16% among 390,000; note: potency is the fitted concentration of half-maximal effect
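A549 ARE-Fluc cells in 5% FBS OPTI-MEM, 5000 cells/well, rested 2 h then exposed to compounds in concentration-response for 18-24 h at 37 °C. Viability by CellTiter-Fluor fluorescence (Ex 405/Em 525) after 30 min; luciferase luminescence (BugLite, 15 min, RT) read afterwards.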
The depositor's hits bear a star; i = inactive; ? = inconclusive; nt = no result shown; ! = a repeat was not active. Unless noted, calls come from the whole dose curve; as a rule, active = well fitted curve in the direction sought with a large enough effect; inconclusive = small, poorly fitted or top-dose-only effect, or another doubt; inactive = no such curve, though single readings can be large; an effect the other way counts as inactive or inconclusive. Unless noted, % is set by controls: 0 for no effect and ±100 for the full control effect.

SMILES	PI4K2A block	Giardia kill	KB-3-1 tox	Nrf2 block	KB-V1 MDR tox	A549 tox
CC1CN(c2ccc(C(F)(F)F)cc2[N+](=O)[O-])CCN1S(C)(=O)=O (configuration not stated)	-3	-7	i	?	i	-9%
CCC(CC)C(=O)Nc1ccc2nc(SCC(=O)N3CCOCC3)sc2c1	0	nt	nt	-9%	nt	0%
O=C(NCCC1=CCCCC1)C(=O)NCC(c1ccco1)N1CCN(c2ccccc2)CC1 (configuration not stated)	2	1	i	?	?	-19%
O=C(CSc1nnc(-c2c[nH]c3ccccc23)o1)N(Cc1ccccc1)c1ccc(F)cc1	0	-10	i	18µM*	12µM*	?
Cc1ccc(S(=O)(=O)N2CCOCC2)cc1C(=O)Nc1nc(-c2ccccn2)cs1	-3	33	i	9.2µM*	?	-12%
COc1ccc(-c2nnc3n2N=C(c2c(OC)cccc2OC)CS3)c(OC)c1	nt	nt	nt	-14%	nt	8%
COCCNC(=O)C(C#N)c1nc2ccccc2nc1N1CCCCCC1 (configuration not stated)	0	13	i	-4%	4.1µM*	-14%
Cc1ccc(C)c(N2CCN(C(=O)c3ccc4[nH]c(C)c(C)c4c3)CC2)c1	2	nt	?	?	?	?
CC(C)c1ccc(C(=O)NC(=S)NCc2cccnc2)cc1	-2	-12	?	?	2.9µM*	7%
CCn1c(=O)cc(SCC(=O)N2CCN(c3ccccn3)CC2)c2ccccc21	-4	17	i	2%	?	?
COc1ccc(Cl)cc1N1C(=O)/C(=C\c2sccc2C)N=C1SCC(=O)NC1CC1	-3	8	i	?	21µM*	-21%
COC(=O)C1CCCN(C(=O)C2CCN(S(=O)(=O)c3cccs3)CC2)C1 (configuration not stated)	2	nt	nt	nt	nt	nt
Cc1cc[n+](C(C)C(=O)c2ccc(Cl)cc2)cc1 (configuration not stated)	-1	24	i	?	?	-3%
O=C(Nc1cccc(NC(=O)c2ccccc2Cl)c1)c1ccc([N+](=O)[O-])o1	-8	-103*	?	8%	?	-23%
CC1(C)C2CCC1(CS(=O)(=O)Nc1ccc(S(=O)(=O)N3CCCCC3)cc1)C(=O)C2 (configuration not stated)	0	-8	i	-11%	26µM*	-1%
O=C(c1ccc(S(=O)(=O)Nc2ccccc2)cc1)N1CCCC(C(F)(F)F)C1 (configuration not stated)	-2	-2	i	26µM*	i	?
CN(C)[C@@H]1CCN(c2ccc3c(c2)OCCCN(C2CC2)S3(=O)=O)C1	-8	nt	nt	nt	nt	nt
CCC(=O)Nc1ccc(N/C(N)=N/c2nc(C)cc(C)n2)cc1	2	4	i	?	i	-14%
C/C(=N\NC(=O)c1cccc(Br)c1)c1ccccn1	-1	-6	?	2.3µM*	1.5µM*	?
O=c1c2cc(N3CCOCC3)ccc2[nH]c(=S)n1Cc1ccco1	-23	-20	i	3%	13µM*	-5%
O=C(Nc1c[nH]c(=O)[nH]c1=O)c1ccccc1Cl	-2	-3	?	-6%	16µM*	-1%
Cc1csc(SCC(=O)NCc2ccccc2)n1	-1	6	i	18%	i	7%
Cc1cc(/C([O-])=C(/C(=S)Nc2ccccc2)[n+]2ccccc2)c(C)n1-c1ccccc1	0	-13	i	?	i	-7%
CCCCNc1ncnc2oc(-c3ccco3)c(-c3ccco3)c12	nt	-11	?	21µM*	?	-14%
Cc1ccn2c(NCc3ccccc3)c(-c3cccc(SC4CCCCC4)c3)nc2c1	-2	27	?	?	21µM*!	-20%
SMILES	PI4K2A block	Giardia kill	KB-3-1 tox	Nrf2 block	KB-V1 MDR tox	A549 tox
C/C(=N\Nc1nc(Cl)c(Cl)cc1Cl)c1ccc(S(=O)(=O)NCc2ccco2)cc1	-4	5	?	?	12µM*	0%
NC(=O)CSc1nnc(-c2ccccn2)n1Cc1ccco1	-18	11	i	-14%	i	4%
COC(=O)[C@]12C[C@H](CC(=O)NCCCCc3ccccc3)C(=O)N(Cc3ccco3)C1=C[C@H](C1CCCC1)O[C@@H]2C	1	nt	nt	nt	nt	nt
CCO[C@@H]1O[C@H](C(COCc2ccccc2)OCc2ccccc2)[C@H](OCc2ccccc2)[C@H]1O (some centres not stated)	0	nt	nt	nt	nt	nt
Cc1cc(/C([O-])=C(/C(=S)Nc2ccc(F)cc2)[n+]2ccccc2)c(C)n1-c1ccc(F)cc1	0	-19	i	11%	23µM*	-21%
Cn1c(=O)n(Cc2ccc(Cl)cc2)c(=O)c2c1nc1n2CCN1Cc1ccco1	-12	4	?	?	12µM*	13%
